Assay results as given in PubChem BioAssay AID2685 (National Center for Advancing Translational Sciences (NCATS), 2010).
Out of some 320,000 compounds screened, about 2,100 (0.66%) were called active. Another 53% or so got no clear call; they are omitted. The call rests on the fitted dose curve; in most records, active means well fitted inhibition curve with a large enough effect in the signal ratio, with a control signal flat (not every such curve was filed as active); inconclusive means small, poorly fitted or top-dose-only effect, or effect the other way, or a change in a side signal; inactive means flat fitted curve, though single readings scatter; the % refers to the signal ratio. Only a selection was taken, and actives are over-represented in it overall.

Experiment: qHTS Assay for Lipid Storage Modulators in Drosophila S3 Cells;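 on cell number change: cells counted by Cell Tracker Red CMTPX staining in the red channel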
Details: BODIPY lipid droplet fluorescence, 18-24 h, cells fed with added oleic acid; cell number change: measured here: cell count max response; series mostly up to 46.1 µM
Excerpt: NIH Molecular Libraries Probe Production Centers Network [MLPCN] NIH Chemical Genomics Center [NCGC] MLPCN Grant: 1 R03 MH085686-01 Assay Submitter (PI): Beller, Mathias; Max-Planck-Institut fur Biophysikalische Chemie NCGC Assay Overview: Storing lipids as a reservoir for energy or the anabolism of elementary metabolites is a common feature of probably all cells and is conserved from bacteria to humans. The universal cellular lipid storage organelle is the so-called lipid storage droplet (LD). Although ubiquitous, LDs share a simple structure composed of a hydrophobic core that harbors the storage lipids, which is shielded by a droplet-specific phospholipid monolayer to which proteins are attached. The current model of LD biogenesis involves an incorporation of the lipid core into the membrane leaflets of the endoplasmic reticulum (ER) followed by a subsequent budding-like maturation of a LD, which ultimately pinches off. Once released, LD volume can increase by localized lipogenesis or fusion of existing droplet. Storage lipids are re-mobilized enzymatically by lipase activity. Lipase regulation in the adipocyte is heavily studied and involves multiple components including catecholamine signaling, the LD-associated proteins Perilipin and comparative gene identification (CGI-58) and at least two lipases named hormone sensitive lipase (HSL) and adipocyte triglyceride lipase (ATGL). LD regulation outside of the adipocyte is poorly understood and only few components are known. However, there is an urgent need to learn more about ectopic fat depots as mislocalized storage of lipids, for example in the liver or muscle, is an eminent health problem associated with insulin resistance or the metabolic syndrome. We developed a laser-scanning cytometer assay to enable 1,536-well screening and combined the results of the small molecules screen with an RNAi database based on lipid storage.
Triacsin C (Sigma-Aldrich T-4540), an inhibitor of long-chain fatty acyl CoA synthetase that blocks synthesis of triglycerides, was used as a positive control for lipid under-storage. A total of 23 nL of compound solution of different concentrations were transferred to the assay plates using a Kalypsys pin tool equipped with a 1,536-pin array containing 10-nL slotted pins (FP1S10, 0.457-mm diameter, 50.8 mm long; V&P Scientific). One microliter of oleic acid (400 uM) was added, and the plate was lidded with stainless steel rubber gasket lined lids containing pinholes. […] Fluorescence was detected by excitation of the fluorophores with a 488-nm laser on an Acumen Explorer (TTP Lab Tech). The total intensity in channel 2 (500-530 nm) reflected lipid droplet accumulation. Cells were detected using channel 3 (575-640 nm) with 5-um width and 100-um depth filters. The ratio of the number of objects in PMT channel 2 over the number of objects in PMT channel 3 was also calculated. Percent activity was computed relative to an internal control (100% inhibited lipid droplet deposition due to the presence of 20 uM Triacsin C), which was added to 32 wells/plate.
Potency means the concentration at half of the fitted maximal effect.

Structure (SMILES) | Potency | cell number change [%]
CN(CCCC1CCCC1)C(=O)c1cc(COc2c(F)cccc2F)on1 | 5.8 µM (active) | -27.2
COc1ccc2oc(=N)c(C(=O)NCc3ccccc3)cc2c1 | inactive | 8.47
O=[N+]([O-])c1cccc(C(=S)N2CCCC2)c1 | inactive | 3.41
COc1cc(OC)c(OC)cc1/C=N/n1c(C)nc2ccccc2c1=O | inactive | 16.2
CCc1ccc(N(CC(=O)O)S(=O)(=O)c2c(C)noc2C)cc1 | inactive | 7.92
CCN(CC)S(=O)(=O)c1ccc(OC)c(NC(=O)C2CC(=O)N(c3ccc4c(c3)OCCO4)C2)c1 (stereo not given) | inactive | -25.9
Cn1c(COc2ccc(Cl)cc2)nnc1SCC(=O)NC1CCCC1 | 14.6 µM (active) | 17.9
O=C(CCN1CCCCCC1)Nc1cccc(F)c1 | 25.9 µM (active) | -13.4
COc1ccc(S(=O)(=O)NCC2CCCN(C(=O)CC3CCCC3)C2)cc1 (stereo not given) | inactive | -9.37
Cc1ccc(S(=O)(=O)c2c(C)cc(C)[nH]c2=O)c(C)c1 | inactive | 17.9
CCOc1ncccc1C(=O)N(CC)CC(=O)NCc1ccc(F)cc1 | 3.66 µM (active) | 4.96
O=C(NNC(=O)c1ccc2ccccc2c1O)Nc1ccc(F)cc1 | inactive | 22.7
CCn1cc(C(=O)OCC(=O)OC2CC(C)CCC2C(C)C)c(=O)c2ccc(C)nc21 (stereo not given) | inactive | –
COc1ccccc1NC(=O)C(C)NS(=O)(=O)c1ccc(Cl)cc1 (stereo not given) | 6.51 µM (active) | 10.9
COc1ccc(-c2nc(CS(=O)CC(=O)NC3CCCCCC3)c(C)o2)cc1 (stereo not given) | inactive | –
CN(C)C(=O)N1CCCC(C(=O)NCc2ccccc2)C1 (stereo not given) | inactive | -23.4
O=C(Nc1c2c(nn1-c1ccccc1)CS(=O)C2)c1ccco1 (stereo not given) | inactive | -4.99
Cn1c(/N=C/c2c[nH]c3ccccc23)nc2ccccc21 | inactive | -13.5
Cc1ccc2c(COC(=O)c3ccccc3OC(F)F)cc(=O)oc2c1 | inactive | 26.6
CCn1cc(C(=O)NCCN(CC(C)C)CC(C)C)c(=O)c2cc(S(=O)(=O)N3CCOCC3)ccc21 | 7.31 µM (active) | 0.403
C[C@H](NC(=O)CCCOc1ccc(Cl)cc1Cl)c1nnc2ccccn12 | 18.4 µM (active) | 5.34
CC(=O)NC(Cc1ccc(C)cc1)C(=O)NC1CCN(C(=O)NCc2ccccc2)CC1 (stereo not given) | inactive | 13.3
N=c1c(C(=O)NC2CCCC2)cc2c(=O)n3ccccc3nc2n1C1CCCC1 | inactive | -15.6

Structure (SMILES) | Potency | cell number change [%]
O=c1[nH]c(C2CCCN(S(=O)(=O)c3cccc(F)c3)C2)nc2c1nnn2Cc1ccccc1 (stereo not given) | inactive | 10.8
CC(=O)N1N=C(c2ccncc2)OC12CCCC2 | 16.4 µM (active) | -12.2
N#Cc1ccccc1S(=O)(=O)N1CCN(C(=O)C2CCC2)CC1 | inactive | 17.3
Cc1c(Cl)cccc1NC(=O)CCCCCN1C(=O)CCC1=O | inactive | –
Cc1cccc(NC(=O)C2CCN(S(=O)(=O)c3cccs3)CC2)n1 | inactive | –
Cc1ccc(Cn2ncc(Cl)c(Cl)c2=O)cc1 | inactive | 1.44
CN(C)c1cccc(C(=O)NCc2ccccc2Cl)c1 | inactive | –
CCCOc1ccc(/C=C/c2[nH]c(=O)[nH]c(=O)c2[N+](=O)[O-])cc1OCC | inactive | -5.22
COc1cc(NC(=O)C2=CC(c3ccc(C)cc3)=NS(=O)(=O)N2C)cc(OC)c1OC | 1.46 µM (active) | -6.34
COCCCNC(=O)CCC(=O)NNc1nc2ccccc2c2nc(-c3ccccc3)nn12 | inactive | 5.05
O=C(C1CCCN(Cc2ccc(Cl)cc2)C1)N1CCCCC1 (stereo not given) | inactive | 22.8
CC(Oc1ccc2c3c(c(=O)oc2c1)CCC3)C(=O)NCc1ccccn1 (stereo not given) | inactive | 1.9
NC(=O)c1ccc(NC(=O)CSc2nnc(-c3ccccn3)n2N)cc1 | inactive | 1.07
O=C(O)CN1C(=O)CSc2ccccc21 | inactive | 2.34
O=C(Nc1cccc(-n2cnnn2)c1)c1cccs1 | inactive | -3.63
Cc1ccnc(NS(=O)(=O)c2cccc([N+](=O)[O-])c2)c1 | inactive | 3.2
Cc1sc(NC(=O)c2ccco2)c(C(c2cccnc2)N2CCN(CCO)CC2)c1C (stereo not given) | inactive | -13.8
Cc1cccc(C)c1OCC(=O)N/N=C/c1ccncc1 | inactive | 1.08
O=C1c2ccccc2C(=O)N1CCCOc1ccccc1 | inactive | -1.01
COc1ccc(CNS(=O)(=O)c2ccc3c(c2)N(C(C)=O)CC(C)S3)cc1 (stereo not given) | inactive | -3.12
CN(C)C(=O)c1cc(C(=O)c2c(F)cccc2F)c[nH]1 | inactive | -8.76
Cc1ccc(C(=O)NCc2cccnc2)o1 | inactive | -7.92
